Assay outcomes as filed in PubChem BioAssay.
Compounds with a hit are over-represented: about 5.7% of the library has one in this group of screens.
Myeloid diff MLP – induction of myeloid progenitor differentiation, primary screen, cell-based, flow cytometry, MLPCN library; calls only at 10 µM; ER-HoxA9 myeloid progenitors, lysozyme-GFP differentiation; hit rate 1% among 360,000;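 active = normalized GFP-positive differentiation at or above the plate's own cutoff, the solvent-only control mean plus 3 SD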;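 note: cells exposed to compound for four days before flow analysis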
GRIN3A LBD mod – binders of NR3A ligand-binding domain, primary screen, biophysical, differential scanning fluorimetry, uHTS; hit rate 2.5% among 340,000; Glutamate receptor ionotropic, NMDA 3A (GRIN3A) ligand-binding domain; NR3A LBD differential scanning fluorimetry, Tm shift; 0% = protein alone, 100% = glycine-bound protein; AID 1259313, 2017; Tm shift relative to glycine control, % at 25 µM;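 active = melting temperature shift of at least 10% of the positive control shift, at one fixed dose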
rCAG binder – binders of r(CAG) RNA repeats, primary screen, biochemical, fluorescence; r(CAG) RNA repeat, TO-PRO-1 dye displacement fluorescence; inhibition, % at 3 µM; hit rate 1.3% among 370,000;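 active = inhibition above the plate cutoff, the mean of all test compounds on that plate plus 3 SD, cut at about 35% in these data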;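 note: 0% = DMSO alone and 100% = 100 µM mitoxantrone as full dye displacement; higher means more dye released from RNA so lower well fluorescence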
MPTP block – mitochondrial permeability transition pore inhibitors, primary screen, biochemical, isolated mouse mitochondria, absorbance; Ca2+ swelling absorbance, 30 min; inhibition, % at 10 µM; hit rate 1.4% among 360,000;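 active = inhibition of 50% or more, scaled per plate between neutral and stimulator controls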;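 note: 0% = DMSO wells given calcium and 100% = 1 mM EGTA wells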
FAS-TE inh – FAS thioesterase domain inhibitors, primary screen, biochemical, fluorescence intensity, uHTS. recombinant FAS-TE, OMFH fluorogenic substrate, fluorescence endpoint. inhibition, % at 15 µM. hit rate 0.67% among 360,000;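 active = compounds whose normalised, plate-corrected inhibition of enzyme fluorescence in the single-dose primary screen is 50% or more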;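 note: 0% = DMSO with enzyme and 100% = substrate without enzyme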
Active calls of the source: *; i = inactive; · = no result shown; + = active, no number.

SMILES	Myeloid diff MLP	GRIN3A LBD mod	rCAG binder	MPTP block	FAS-TE inh
Cc1cc(CCNC=O)c(C)c2c1oc1ccccc12	i	13*	6	5	1
COc1ccc(Nc2nc3ccc(OC)cc3s2)cc1	i	28*	0	-2	8
Nc1ccc(C(=O)Nc2ccc3nc(-c4cccnc4)[nH]c3c2)cc1	i	13*	2	5	-3
CCC(C)(C)NC(=O)C(c1cccn1C)N(C(=O)Cn1nnc2ccccc21)c1ccc(OC)cc1 (stereo not given)	i	11*	1	-2	-4
Nc1c(C(=O)C2CC2)sc2nc(-c3cccs3)cc(C(F)(F)F)c12	+	-1	10	-3	-224
O=C(N/N=C/c1ccc([N+](=O)[O-])o1)c1cn(-c2ccccc2)nc1-c1ccc(Cl)cc1	i	34*	8	14	-63
Cc1ccc(S(=O)(=O)N2[C@@H](c3cccc(Cl)c3)C(C(=O)O)=CC[C@H]2c2cccc(Cl)c2)cc1	i	-13	9	4	15
COc1cc(/C=N/NC(=O)c2ccc(COc3cc(C)ccc3C(C)C)cc2)cc(OC)c1O	i	21*	11	8	8
O=c1[nH]c(=S)[nH]c2nc(-c3cccs3)cc(C(F)(F)F)c12	i	-10	9	1	3
CNCCCC1c2ccccc2C=Cc2ccccc21	i	2	13	50	-1
O=c1cc(-c2ccccc2)nc2cc(-c3ccco3)[nH]n12	i	10*	22	0	-6
COc1cc(/C=C/c2[nH]c(=O)[nH]c(=O)c2[N+](=O)[O-])cc([N+](=O)[O-])c1O	i	0	3	2	-12
Cn1c(Oc2ccc(Cl)cc2)c(C=O)c2ccccc21	i	15*	-1	1	15
COc1cc(CCNC(=O)CCCn2c(=O)c3cccn3c3cccnc32)cc(OC)c1OC	i	-3	-4	1	-5
COc1ccc(C=C2NC(=S)NC2=O)cc1	i	1	1	0	-3
CC(CCOS(N)(=O)=O)c1ccccc1 (stereo not given)	i	-1	·	1	-9
O=C(Cc1cccs1)Nc1ccc(-c2nnc(-c3ccccc3)o2)cc1	i	28*	1	-5	-4
Cc1ccc(NS(=O)(=O)c2cc(NC(=O)c3ccc4c(c3)NC(=O)CS4)ccc2C)c(C)c1	i	22*	9	25	37
COc1ccc(OC)c(NC(=O)Cc2nn(C)c(=O)c3ccccc23)c1	i	2	-2	11	-4
CC1CC(C)CN(S(=O)(=O)c2ccc(NC(=O)CN3C(=O)NC(C)(c4ccccc4)C3=O)cc2)C1 (stereo not given)	i	-2	6	1	17
N#Cc1c(NC(=O)c2cccnc2)sc2c1CCC2	+	-1	7	-1	-5
Cc1ccc(-c2nnc(-c3cccc(NC(=O)c4cccs4)c3)o2)cc1	i	20*	9	1	11
N#Cc1c(-c2ccccc2)nc(SCC(=O)N2c3ccccc3Sc3ccccc32)[nH]c1=O	i	-8	89*	33	35
c1ccc(Nc2c3c(nc4ccccc24)CCC3)cc1	i	-3	-2	45	1
O=[N+]([O-])c1ccc(COc2ccc(-c3[nH]ncc3-c3ccccc3)c(O)c2)cc1	i	25*	9	25	-14
SMILES	Myeloid diff MLP	GRIN3A LBD mod	rCAG binder	MPTP block	FAS-TE inh
COc1ccc(CCNC(=O)CC2SC(N)=NC2=O)cc1OC (stereo not given)	i	-1	4	1	-13
CCOC(=O)Cc1csc(NC(=O)Nc2ccc(F)cc2)n1	i	-5	18	27	-1
Cc1nc2cc(NC(=O)c3ccc(Br)s3)ccc2s1	i	25*	13	0	7
O=C(CCS(=O)(=O)c1ccccc1)Nc1ccc(F)cc1Cl	·	·	2	·	·
CCC[n+]1c2ccccc2cc2ccccc21	i	8	2	-2	-4
C/C(=N\NC(=O)CNc1cccc(C)c1)c1ccc(Br)s1	i	12*	2	2	16
O=C(COc1ccccc1Cl)Nc1ccc(NC(=O)c2ccco2)cc1	i	15*	-1	0	1
COC(=O)CCC(=O)NN1C(=O)c2ccccc2C1=O	i	1	-3	-1	-2
